According to PubChem BioAssay (EPA / NIEHS):
The source made the active and inactive calls. Rule for the calls: active = hit-call score of the fitted dose curve at least 0.9, where 1 is the maximum; inactive = score below 0.9.

read-out: Cytochrome P450 (CYP24A1), CYP24A1 (gene 1591); test: LTEA_HepaRG_CYP24A1: Life Technologies and Expression Analysis (LTEA) Assay for Cytochrome P450 (CYP24A1) using HepaRG (AID 2283478); details: mRNA level, 48 h; actives raise or lower the signal
Procedure: LTEA_HepaRG is a cell based, multiplexed-readout assay that uses HepaRG, a human liver cell line, with measurements taken at 48 hours after chemical dosing on a 96-well plate.LTEA_HepaRG_CYP24A1 is one of 102 assay component(s) measured in the LTEA HepaRG cell culture assay. It is a marker of NR mediated metabolism.Data from the assay component LTEA_HepaRG_CYP24A1 was analyzed into 1 endpoint. This assay endpoint, LTEA_HepaRG_CYP24A1, was analyzed with bidirectional fitting relative to DMSO as the negative control and baseline of activity. Using a type of inducible reporter, measures of mRNA induction for gain or loss-of-signal activity can be used to understand regulation of transcription factor activity. To generalize the intended target to other relatable targets, this assay endpoint is annotated to the cyp intended target family, where the subfamily is xenobiotic metabolism.
A total of 1060 chemcials from the ToxCast library were tested in eight-point concentration-response experiments. Cell culture and cytotoxicity assays were conducted at Thermo Fisher Scientific's Custom Services facility (Madison, WI). A single lot of human HepaRG cells (Thermo Fisher Scientific, Frederick, MD) was used for the cell culture experiments. 96-well format collagen type I coated plates of human HepaRG cells were prepared using established methods. Briefly, cryopreserved HepaRG cells were thawed, plated at a density of approximately 100,000 cells/well in HepaRG Thaw, Plate, and General Purpose media (HPRG770, Thermo Fisher Scientific), and incubated for 48 hours. 0.5% DMSO was selected as vehicle control to balance the requisite need of DMSO in HepaRG cultures to maintain differentiation (for example, baseline metabolism, proportions of hepatocytes vs. cholangiocytes), while enabling further hepatic receptor pathway activation (for example, PXR and CAR) in response to chemical exposure. 48 hours after plating, the culture medium was replaced with HepaRG Serum-Free Incudtion Media. Cells were exposed to each test chemical in duplicate and maintained in CO2 incubators for another 48 hours. Chemical plates were thawed to room temperature and 200x concentrations of treatment groups were prepared. 8-point conentration-reponse curves were made with the highest exposure at 100 uM, followed by half-log dilutions, all in 0.5% DMSO. Each test plate contained variouse controls, induction positive controls (1mM phenobarbital), cytotoxicity positive controls ([…] aflatoxin B1), vehicle controls (0.5% DMSO), and total lysis controls (0.5% DMSO). Cell morphology images were taken using an Essen IncuCyte FLR automated microscope, with six 96-well plates imaged in about 24 minutes. Images were captured and exported and JPEG files. Spent culture media was transfered to black-well plates for the LDH assay, and remaining media was sorted at -80 C for later use. Cells were treated with RLT buffer and frozen until shipped for gene expression analysis. Total RNA was isolated from the cell suspension in 75 uL of Buffer RLT (Qiagen, Germantown, MD 20874) by Quintiles/Expression Analysis (Durham, NC) using a custom isolation procedure. Total RNA from each plate well was transferred to a preamplification plate. Fluidigm's 96.96 Dynamic ArrayTM (Fluidigm, Amsterdam, the Netherlands) technology was used for gene expression analyses by quantitative reverse transcription polymerase chain reaction (qRT-PCR, performed by Quintiles/Expression Analysis, Durham, NC)89. Standard TaqManTM Assays (Applied Biosystems/ThermoFisher Scientific, Foster City, CA) were used to assess the expression of 93 genes selected based on their selectivity and sensitivity to important hepatic receptors known to be modulated by environmental chemicals; importance in human hepatocyte functionality; and hepatotoxicity. […]

SMILES | outcome | AC50
O=C(O)c1cccc(C[C@@H]2COc3ccc(OCc4nc5cc(F)ccc5s4)cc3[C@@H]2O)c1 | inactive | 
CC(C)c1nnc2ccc(-c3ocnc3-c3cc(F)ccc3F)cn12 | inactive | 
CCOc1ccc2[nH]cc(C(=O)NCc3ccccc3)c(=O)c2n1 | inactive | 
OCCOCCOCCO | inactive | 
CC1(C)C(=O)N(Cl)C(=O)N1Cl | inactive | 
CCc1ccc(O)c(C(C)(C)C)c1 | inactive | 
CCCCC(CC)C(=O)OCCOCCOCCOC(=O)C(CC)CCCC (stereo not given) | inactive | 
OCC(CO)(CO)CO | inactive | 
CCCCCOC(C)=O | inactive | 
C=CCc1cc(S(=O)(=O)c2ccc(O)c(CC=C)c2)ccc1O | inactive | 
CNC(C)=O | inactive | 
CCCC(CCC)C(=O)O | inactive | 
CC(C)CC(C)O (stereo not given) | inactive | 
NC(=O)N1c2ccccc2C=Cc2ccccc21 | inactive | 
CCCCCCCCN(C)C | inactive | 
CC(C)CCCCCCOC(=O)C1CCCCC1C(=O)OCCCCCCC(C)C (stereo not given) | inactive | 
NC(=O)NN=Cc1ccc([N+](=O)[O-])o1 |  | 0.456 µM (active)
CCCCCCCCCCCCCCO | inactive | 
CCCCCCCC/C=C\CCCCCCCC(=O)OC[C@@H](O)[C@H]1OC[C@H](O)[C@H]1O | inactive | 
COS(C)(=O)=O | inactive | 

SMILES | outcome | AC50
CCc1cccc(CC)c1N | inactive | 
OCCNCCO | inactive | 
O=S1(=O)CCCO1 | inactive | 
COCc1nnc(-c2ccc[n+]([O-])c2)n1-c1c(Cl)c(Cl)cc2[nH]c(=O)c(=O)[nH]c12 | inactive | 
OC(CCl)CCl | inactive | 
Cc1nccn1-c1ccc(Sc2cccc(C3(C(N)=O)CCOCC3)c2)cc1 | inactive | 
C=CN1CCCC1=O | inactive | 
c1ccc2c(c1)-c1cccc3c1c-2cc1ccccc13 | inactive | 
OC(Cn1cncn1)(Cn1cncn1)c1ccc(F)cc1F | inactive | 
CCCCOC(=O)c1ccccc1 | inactive | 
CCN(CC)C(=S)SSC(=S)N(CC)CC | inactive | 
O=C(NO)C1(NS(=O)(=O)c2ccc(Oc3ccc(F)cc3)cc2)CCOCC1 | inactive | 
c1ccc(C(O[C@@H]2CCCN(CCc3ccc4c(c3)OCO4)C2)c2ccccc2)cc1 | inactive | 
Cn1c(=O)c2[nH]cnc2n(C)c1=O | inactive | 
Cc1ncc([C@@H](CCCCCCc2ccc3c(n2)NCCC3)CC(=O)O)cn1 | inactive | 
OC[C@H]1O[C@@H]2O[C@H]3[C@H](O)[C@@H](O)[C@@H](O[C@H]4[C@H](O)[C@@H](O)[C@@H](O[C@H]5[C@H](O)[C@@H](O)[C@@H](O[C@H]6[C@H](O)[C@@H](O)[C@@H](O[C@H]7[C@H](O)[C@@H](O)[C@@H](O[C@H]1[C@H](O)[C@H]2O)O[C@@H]7CO)O[C@@H]6CO)O[C@@H]5CO)O[C@@H]4CO)O[C@@H]3CO | inactive | 
C[C@]12C=CC(=O)C=C1CC[C@H]1[C@@H]3C[C@@H](O)[C@](O)(C(=O)CO)[C@@]3(C)C[C@H](O)[C@@]12F | inactive | 
COc1cc(C(C)C)c2c(c1)S(=O)(=O)N(COc1cc(=O)n3cccc(OCCN4CCCCC4)c3n1)C2=O | inactive | 
CCCCN1C(=O)[C@@H]([C@H](O)C2CCCCC2)NC(=O)C12CCN(Cc1ccc(Oc3ccc(C(=O)O)cc3)cc1)CC2 |  | 9.92 µM (active)
O=S(=O)(O)c1ccc(N=Nc2c(O)ccc3cc(S(=O)(=O)O)ccc23)cc1 | inactive | 
